Results as given in PubChem BioAssay (NCATS).
Records with an inconclusive call do not appear. Active and inactive are the calls of the source. Calls follow the shape of the dose curve; as a rule, active = well fitted cell-killing curve with a large enough effect; inconclusive = small, poorly fitted or top-dose-only effect, or effect the other way; inactive = flat fitted curve, though single readings scatter.

These compounds were tested on CAOV3 (assay: Primary qHTS to identify gynecologic anti-cancer compounds using libraries of approved drugs and bioactive compounds (AID 1345084; also: nearly all actives have a fitted effect of over 55% in size)). Details: Gynecologic cancer cell panel viability, ATPlite luminescence, 48 h; series mostly up to 57.5 µM; activity change, negative = cytotoxicity: at the top concentration.
Description: National Center for Advancing Translational Sciences [NCATS] Assay Overview: Chemotherapeutic drug responses vary from cancer to cancer and from patient to patient. These variations could be caused by a number of factors including patient genomic background, tumor mutations, tumor heterogeneity, and aspects of drug treatment. Chemotherapeutic drug resistance is also a common issue and can lead to ineffective treatment and patient death. Here we have profiled the cell killing effects of thousands of compounds to characterize the responses in three gynecological cancers, identify cancer-selective compounds, and understand the diversity of responses to these compounds from pan-cancer suppressors to single cell line selective compounds. In this assay, we screened a 7,914 compound drug library that included approved drug and bioactive compounds in six ovarian, three cervical, and […] placental cancer cell lines using the ATPlite assay for cell viability. […] The cervical cancer cell lines included HeLa, Ca Ski, and C-33 A. The placental cancer cell lines included JEG-3. HEK 293T cells were used as the control cell line to determine the selectivity index. ATPlite is a luminescence based assay reliant on the conversion of a luciferase substrate to light in the presence of ATP. As a cytotoxic compound will suppress growth and decrease the number of cells, the concentration of ATP will decrease, and less light signal will be detected in the well.
Assay Protocol Summary: 1,000 cells in 4 uL of media were dispensed into white, solid bottom 1536-well plates using a Multidrop Combi (Thermo Scientific). The Assay plates were incubated for 16 hours at 37 C with 5% CO2 in assay plates, followed by the addition of 23 nL of DMSO or drug dissolved in DMSO. Each compound was assayed in five concentrations (0.092, 0.46, 2.3, 11.5, and 57.5 uM), using the automated Wako 1536 Pin Tool workstation and incubated at 37 C with 5% CO2 48 hours. 4 uL of ATPlite, the ATP monitoring reagent, was then added to the each well of the assay plates using the Multidrop Combi reagent dispenser followed by incubation for 15 minutes at room temperature. The resulting luminescence was measured using the ViewLux plate reader.
% is scaled to controls: 0 for no effect and ±100 for the full control effect; potency is read from the fitted curve at half-maximal effect.

SMILES	Potency	activity change, negative = cytotoxicity
C=CC(=O)Nc1ccc2ncnc(Nc3ccc(OCc4cccc(F)c4)c(Cl)c3)c2c1	35.5 µM (active)	
Cn1cnc2c(F)c(Nc3ccc(Br)cc3F)c(C(=O)NOCCO)cc21		-12.3% (inactive)
CCOC(=O)[C@@H](N)Cc1ccc(-c2cc(O[C@H](c3ccc(Cl)cc3-n3ccc(C)n3)C(F)(F)F)nc(N)n2)cc1		29.3% (inactive)
Cc1coc2c1C(=O)C(=O)c1c-2ccc2c(C)cccc12		-4.67% (inactive)
Cc1ccc(-n2[nH]c(C)c(N=Nc3cccc(-c4cccc(C(=O)O)c4)c3O)c2=O)cc1C		-6.14% (inactive)
O=C(Nc1ccc(Oc2ccnc3[nH]ccc23)c(F)c1)c1cccn(-c2ccc(F)cc2)c1=O		-17.9% (inactive)
CC1=C(C(=O)Nc2cc3cn[nH]c3cc2F)C(c2ccc(Cl)cc2F)N=C(c2ccnc(Cl)c2)N1 (stereo not drawn)		-22.7% (inactive)
O=C(Nc1cc2cc[nH]c2cn1)c1ccccc1	1.78 µM (active)	
C[C@H](O)[C@@H]1C(=O)N2C(C(=O)O)=C(S[C@@H]3CN[C@H](CNS(N)(=O)=O)C3)[C@@H](C)[C@@H]12		11.7% (inactive)
Nc1ccn(C2CO[C@H](CO)O2)c(=O)n1 (stereo partly drawn)		4.47% (inactive)
CCN(CC)Cc1ccc2cc(COC(=O)Nc3ccc(C(=O)NO)cc3)ccc2c1	7.94 µM (active)	
N[C@H]1CN(c2c(F)cc3c(=O)c(C(=O)O)cn(C4C[C@@H]4F)c3c2Cl)CC12CC2 (stereo partly drawn)		5.52% (inactive)
Cc1ccccc1C(=O)Nc1ccc(C(=O)N2CCCC(O)c3cc(Cl)ccc32)c(C)c1 (stereo not drawn)		3.63% (inactive)
Cc1cn([C@@H]2O[C@H](CO)[C@@H](O)[C@H]2F)c(=O)[nH]c1=O		-2.14% (inactive)
CN1CCc2c(c3ccccc3n2Cc2ccc(C(=O)NO)cc2)C1		-1.04% (inactive)
CCCCOc1ccc(C(=O)Nc2ccc(F)cc2F)cc1		21% (inactive)
FC(F)(F)c1ccc(Nc2nc3ccc(Oc4ccnc(-c5ncc(C(F)(F)F)[nH]5)c4)cc3[nH]2)cc1		-13.3% (inactive)

SMILES	Potency	activity change, negative = cytotoxicity
CS(=O)(=O)N1CCc2c(-c3cnc(N)nc3)nc(N3CCOCC3)nc21		-39.8% (inactive)
CC(C)C[C@H](NC(=O)[C@@H](NC(=O)c1cccc(-c2ccccc2)n1)[C@@H](C)O)B(O)O	0.282 µM (active)	
O=C(O)c1ccc(Nc2ncc3c(n2)-c2ccc(Cl)cc2C(c2c(F)cccc2F)=NC3)cc1		-23.1% (inactive)
CC1(C)O[C@@H]2C[C@H]3[C@@H]4CCC5=CC(=O)C=C[C@]5(C)[C@@H]4[C@@H](O)C[C@]3(C)[C@]2(C(=O)CO)O1		-20.3% (inactive)
CN(C)CC(=O)N1CCC(c2ccc(NC(=O)c3ncc(C#N)[nH]3)c(C3=CCCCC3)c2)CC1		-1.75% (inactive)
c1cncc(CN2CCC(n3ncc4c(N5CCOCC5)nc(-c5ccc6[nH]ccc6c5)nc43)CC2)c1	28.2 µM (active)	
Cc1cnc(Nc2ccc(CN3CCOCC3)cc2)nc1Nc1cccc(S(=O)(=O)NC(C)(C)C)c1	7.94 µM (active)	
COc1ccc(S(=O)(=O)Nc2cccnc2Nc2ccc(O)cc2)cc1		-3.94% (inactive)
CC(O)(C#Cc1ccc2c(c1)N(c1nc(N)ncc1Cl)CC2)c1nccs1 (stereo not drawn)		-0.48% (inactive)
C[N+]1(C)[C@@H]2C[C@@H](OC(=O)C(O)(c3cccs3)c3cccs3)C[C@H]1[C@@H]1O[C@@H]12		16.8% (inactive)
c1ccc2c(Oc3nc(Nc4ccc(N5CCOCC5)cc4)c4ncn(C5CCCCC5)c4n3)cccc2c1		5.54% (inactive)
C[C@H]1[C@@H](OC(=O)CCC(=O)O)O[C@@H]2O[C@@]3(C)CC[C@@H]4[C@H](C)CC[C@@H]1[C@@]24OO3		-5.4% (inactive)
CCC[C@H]1C[C@H](C(=O)N[C@@H]([C@@H]2O[C@@H](SC)[C@@H](O)[C@@H](O)[C@@H]2O)[C@H](C)Cl)N(C)C1		1.74% (inactive)
Oc1ccc([C@@H]2Oc3ccc(O)cc3[C@@H]3CCC[C@@H]32)cc1		0.535% (inactive)
CCn1c(=O)c2c(nc(C=Cc3ccc(OC)c(OC)c3)n2C)n(CC)c1=O		0% (inactive)
CC(C)n1cnc2c(NCCc3ccc(O)cc3)nc(-c3csc4ccccc34)nc21		-1.27% (inactive)
